# Test results reported in PubChem BioAssay (NCATS).
# Results filed as inconclusive are left out. Active and inactive are the calls of the source. Calls come from the whole dose curve; as a rule, active = well fitted inhibition curve with a large enough effect; inconclusive = small, poorly fitted or top-dose-only effect; inactive = no such curve, though single readings can be large or run the other way.
# Experiment: qHTS assay for measurement of the activity of small molecule inhibitors on Zika virus induced Caspase-3 activity in human iPSC derived neural progenitor cells (hNPCs) (AID 1224857); note: nearly all actives have a fitted effect of over 65% in size
# Conditions: hNPCs ZIKV-induced caspase-3/7, Caspase-Glo luminescence, 6 h; series mostly up to 45.7 µM
# Excerpt: National Center for Advancing Translational Sciences [NCATS]
# Johns Hopkins University School of Medicine
# Increase in the Caspase-3 activity indicates an activation of apoptosis cell death pathway caused by Zika virus infection in certain types of neuronal cells including human neural progenitor cells (hNPCs), astrocytes, and astrocytoma cell line (SNB-19). This cell-based caspase-3 activity assay measures the increased caspase-3 activity in the human iPSC derived neural progenitor cells (hNPCs) after a 6-hour Zika virus infection with a luminescence readout. A decrease in the luminescence signal in this assay by small molecule treatment indicates an inhibitory effect of that small molecule on the Zika virus induced caspase-3 activity that may correlate with its effect on reduction of Zika virus caused cell death.
# The medium for hNPCs consists of DMEM/F12, N2 supplement (ThermoFisher, Cat.# 17502048), NEAA (ThermoFisher, Cat. # 11140050), 2 ug/ml heparin, 2 uM cyclopamine, and B27 (ThermoFisher, Cat. # 17504044). A Caspase-Glo 3/7 assay kit (catalog number G8092; Promega, Madison, WI) was used to detect caspase-3 activity induced by Zika virus infection in human cells. The reagent mixture was reconstituted as described in the protocol from the manufacturer. Polystyrene tissue culture treated and PDL coated white plates were obtained from Greiner Bio-One (Monroe, NC). Cells were seeded in 384- or 1536-well assay plates and cultured at 37 C with 5% CO2 for 16 to 20 hours. The typical cell seeding density in the 1536-well plate assay is 350 cells/well in 3 ul medium for hNPCs in tissue culture treated plates. Compounds were added to cells and incubated for one hour before addition of ZIKV solution to cells (2 FFU/cell). After incubation at 37 C with 5% CO2 for 6 hours, the reagent mixture of Caspase-Glo 3/7 assay kit was added to each well, followed by incubation at room temperature for 30 minutes. The luminescence intensity of the assay plates was measured using a ViewLux plate reader (PerkinElmer). Data were normalized by using the cell-containing wells without ZIKV as a negative control (0% induction of caspase 3/7 activity) and wells containing ZIKV infected cells (Caspase-3 activity induced) as a positive control (100% induction of caspase 3 activity). The percentage inhibitions of the increased Caspase-3 activity by small molecule inhibitors were then calculated.
row,Structure (SMILES),outcome
1,C[C@@H](O)[C@H]1C(=O)N2C(C(=O)O)=C(SCCN=CN)C[C@H]12,inactive
2,CC(=O)Oc1cc(C(C)C)c(OCCN(C)C)cc1C,inactive
3,CCn1cc(C(=O)O)c(=O)c2cc3c(cc21)OCO3,inactive
4,COc1ccc([C@@H]2Sc3ccccc3N(CCN(C)C)C(=O)[C@@H]2OC(C)=O)cc1,inactive
5,COCC(=O)O[C@]1(CCN(C)CCCc2nc3ccccc3[nH]2)CCc2cc(F)ccc2[C@@H]1C(C)C,inactive
6,COc1cc(Cc2cnc(N)nc2N)cc(OC)c1OC,inactive
7,CN(C)CCCN1c2ccccc2Sc2ccccc21,inactive
8,CN(C)CC/C=C1\c2ccccc2COc2ccccc21,inactive
9,CC(C)COCC(CN(Cc1ccccc1)c1ccccc1)N1CCCC1 (stereo not given),inactive
10,CC(C)(C)NCC(O)c1cc(O)cc(O)c1 (stereo not given),inactive
11,NC(N)=N/N=C/c1c(Cl)cccc1Cl,inactive
12,NC(N)=NC(=O)Cc1c(Cl)cccc1Cl,inactive
13,C[C@H](CS)C(=O)N1CCC[C@H]1C(=O)O,inactive
14,C(=C\c1ccccc1)/CN1CCN(C(c2ccccc2)c2ccccc2)CC1,inactive
15,CN1C(=O)CC[C@H]1c1cccnc1,inactive
16,CN(C)CC[C@@H](c1ccc(Br)cc1)c1ccccn1,inactive
17,FC(F)(F)c1ccccc1-n1ccnc1,inactive
18,NC/C=C/C(=O)O,inactive
19,CCN(CC)CCNC(=O)c1ccc(NC(C)=O)cc1,inactive
20,COC(=O)[C@H]1[C@H]2C[C@@H]3c4[nH]c5cc(OC)ccc5c4CCN3C[C@H]2C[C@@H](OC(=O)c2cc(OC)c(OC)c(OC)c2)[C@@H]1OC,inactive

row,Structure (SMILES),outcome
1,O=C1CC2(CCCC2)CC(=O)N1CCCCN1CCN(c2ncccn2)CC1,inactive
2,CN1CCN(C2=Nc3ccccc3Oc3ccc(Cl)cc32)CC1,inactive
3,NC(=Nc1ccccc1)Nc1ccccc1,inactive
4,Cc1scc2c1N(C(=O)CN1CCN(C)CC1)c1ccccc1NC2=O,inactive
5,c1cnc(N2CCN(Cc3ccc4c(c3)OCO4)CC2)nc1,inactive
6,CCOC(=O)c1cnc2c(cnn2CC)c1NN=C(C)C,inactive
7,CC(=O)[C@@]1(O)CC[C@H]2[C@@H]3CCC4=CC(=O)CC[C@]4(C)[C@H]3CC[C@@]21C,inactive
8,O=c1[nH]c(=O)n([C@H]2C[C@H](O)[C@@H](CO)O2)cc1Br,inactive
9,NC(=O)N1c2ccccc2C=Cc2ccccc21,inactive
10,CN(C(=O)CCCOc1ccc2[nH]c(=O)ccc2c1)C1CCCCC1,inactive
11,CCc1cccc(N(C)C(N)=Nc2cccc3ccccc23)c1,inactive
12,CN1C[C@H](C(=O)N[C@]2(C)O[C@@]3(O)[C@@H]4CCCN4C(=O)[C@H](Cc4ccccc4)N3C2=O)C[C@@H]2c3cccc4[nH]cc(c34)C[C@H]21,inactive
13,CN=C(NC#N)NCCSCc1nc[nH]c1C,inactive
14,COc1cc2c(cc1OC)-c1cc(=Nc3c(C)cc(C)cc3C)n(C)c(=O)n1CC2,inactive
15,CCN(Cc1ccncc1)C(=O)C(CO)c1ccccc1 (stereo not given),inactive
16,COCCc1ccc(OCC(O)CNC(C)C)cc1 (stereo not given),inactive
17,CCCCCCCC/C=C\CCCCCCCC(=O)NCc1ccc(O)c(OC)c1,inactive
18,COC(=O)C1=C(C)NC(C)=C(C(=O)OCCN(C)Cc2ccccc2)C1c1cccc([N+](=O)[O-])c1 (stereo not given),inactive
19,CCn1nc(C(=O)O)c(=O)c2cc3c(cc21)OCO3,inactive
20,CCC(=O)c1ccc2c(c1)N(CCCN(C)C)c1ccccc1S2,inactive
